# KB-3-1 cytotox: qHTS assay for MDR1-selective chemotherapeutics: Primary screen using the parental adenocarcinoma cell KB-3-1. 1.4% of 400,000 active. KB-3-1 viability, CellTiter-Glo ATP luminescence, 72 h. Potency, µM (doses to about 46.1 µM), most hits filed as cytotoxic; note: % is set by controls: 0 for no effect and ±100 for the full control effect; nearly all actives have a fitted effect of over 60% in size
#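 Viability of parental KB-3-1 cells, measured by CellTiter-Glo luminescence, followed a 72 h incubation at 37 °C with pinned compounds in phenol-red-free DMEM containing 10% FBS.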
# SW480 rerep: A quantitative high throughput screen for small molecules that induce DNA re-replication in SW480 colon adenocarcinoma cells. 1.8% of 340,000 active. Potency, µM (top dose mostly 46.1 µM), for the others: at the highest dose re-replication activation, usual class: activators. SW480 DNA re-replication, Hoechst DNA content imaging, 48 h; note: % of control where 0% means no effect; nearly all actives have a fitted effect of over 55% in size
#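 Cells (250 per well) received 23 nL compound or DMSO by pin tool and were kept 48 hr at 37 C, 5% CO2. Nuclei were then stained with Hoechst for 40 min and scanned for DNA content.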
# KB-V1 MDR tox: qHTS assay for MDR1-selective chemotherapeutics: Primary screen using the drug-selected MDR subline cells KB-V1. Potency, µM (top dose mostly 46.1 µM), actives largely listed as cytotoxic. KB-V1 MDR cells viability, CellTiter-Glo, 72 h. 3.4% of 400,000 active; note: % is set by controls: 0 for no effect and ±100 for the full control effect; nearly all actives have a fitted effect of over 60% in size
#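 KB-V1, DMEM (no phenol red) + 10% FBS; cpd pin-transferred, titration series; 72 h, 37 degrees C; CellTiter-Glo, luminescence. Data normalized, curve-fit.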
# HT1080NT lethal: qHTS for induction of synthetic lethality in tumor cells producing 2HG: qHTS for the HT-1080-NT fibrosarcoma cell line; HT-1080-NT fibrosarcoma viability, CellTiter-Glo ATP luminescence, 48 h; Potency, µM (titrated, usually from 46.1 µM), without a hit: at the highest dose activity, negative = less viability, most hits filed as cytotoxic; 1.6% of 360,000 active;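 note: NT is the 2HG producing partner of a matched IDH1 knockdown line; 0% = DMSO-treated cells and -100% = media-only wells without cells; nearly all actives have a fitted effect of over 55% in size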
#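 A 48-hour cytotoxicity screen used HT-1080-NT cells plated 2 hours before compound delivery. ATP-based CellTiter-Glo luminescence measured viability, normalized to DMSO and no-cell controls.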
# MCF10A rereplic: A quantitative high throughput screen for small molecules that induce DNA re-replication in MCF 10a normal breast cells; MCF 10A DNA re-replication, Hoechst nuclear intensity, 48 h; Potency, µM (titrated, usually from 46.1 µM), inactives show top-dose activity, positive = re-replication, most hits filed as activators; 2.9% of 350,000 active; AID 624296, 2012; note: % of control where 0% means no effect; nearly all actives have a fitted effect of over 50% in size
# HT1080 IDH1KD tx: qHTS for induction of synthetic lethality in tumor cells producing 2HG: qHTS for the HT-1080-IDH1KD cell line; HT-1080 IDH1 knockdown viability, ATP luminescence, 48 h; Potency, µM (highest dose often 46.1 µM), for the others: at the highest dose activity, negative = toxicity, most hits filed as cytotoxic; 2% of 360,000 active; AID 686971, 2013;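 note: 0% = DMSO wells and -100% = cell-free medium wells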
#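 Cytotoxicity counter-line: IDH1KD HT-1080, 48 h, CellTiter-Glo. Curves classed by r2, magnitude and activity.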
# * = called active by the depositor; i = inactive; u = inconclusive; x = not tested or not shown. Sampled rows, rich in hits. Any-hit rate of the full collection: about 8%. Calls come from the whole dose curve; as a rule, active = well fitted curve in the direction sought with a large enough effect; inconclusive = small, poorly fitted or top-dose-only effect, or another doubt; inactive = no such curve, though single readings can be large; an effect the other way counts as inactive or inconclusive. Potency is the fitted concentration of half-maximal effect.
SMILES,KB-3-1 cytotox,SW480 rerep,KB-V1 MDR tox,HT1080NT lethal,MCF10A rereplic,HT1080 IDH1KD tx
COc1ccc(-n2nc(C(=O)Nc3ccccc3OC)c3c4ccccc4n(C)c3c2=O)cc1Cl,i,x,i,x,x,x
Cc1ccc(NC2CCCN(C(=O)C3CCCCC3)C2)cc1C (stereo not drawn),i,8.6%,i,-2.4%,9.9%,-6.8%
COc1ccc(-c2noc(CSc3nnc(CCc4ccccc4)n3-c3ccccc3)n2)cc1OC,i,23.9%,23.1µM*,u,u,u
CCc1ccccc1N(CC)C(=O)c1c(C)oc2ncn(C)c(=O)c12,i,x,i,x,x,x
Cc1ccnc(N/N=C/c2ccco2)n1,i,16.4µM*,i,-5.9%,2.91µM*,-5.6%
CN(C)S(=O)(=O)c1ccc(Cl)c(C(=O)Nc2ccccc2[N+](=O)[O-])c1,i,-39.0%,16.4µM*,-1.5%,-1.8%,-4.8%
COc1ccc(NC(=O)CSc2ccccn2)cc1OC,i,0.1%,i,6.0%,13.2%,3.4%
COc1ccc(/C=C2\SC(=O)N(CC(=O)Nc3cccc(C)c3)C2=O)cc1O,i,u,i,u,20.6µM*,u
Cc1cccc(NC(=O)c2onc3c2CCCC3)c1C,u,3.1%,i,-2.3%,17.7%,-15.1%
C(=C/c1ccnc2nc(SC/C=C/c3ccccc3)nn12)/c1ccccc1,i,u,16.4µM*,-17.3%,u,-0.7%
O=C(COc1c(Br)cc(Br)c2cccnc12)N1CCCCC1,i,-9.3%,i,-15.4%,2.5%,-16.3%
COc1ccc(C(=O)N/N=C/c2ccc(OC(=O)c3ccccc3)cc2)cc1,i,-8.3%,i,-2.8%,-7.3%,6.3%
COC12NC(=O)N(C)C1(OC)C(=O)N(C)C(=O)N2C (stereo not drawn),i,0.651µM*,i,1.9%,u,22.9%
CC(C)(C)c1cc[n+](C2=C([O-])c3ccccc3C(=O)/C2=N\S(=O)(=O)c2cccs2)cc1,16.4µM*,u,i,14.6µM*,u,13µM*
COc1ccc(CCNC(=O)c2cc(C(=O)c3cc(C)ccc3O)cn(CCc3ccc(OC)cc3)c2=O)cc1,i,7.0%,u,-0.2%,u,3.4%
O=C(COc1ccc2cc(-c3ccccc3)c(=O)oc2c1)NCC1CCC(C(=O)O)CC1 (stereo not drawn),i,-8.4%,i,-4.1%,-6.4%,-2.4%
Nc1ccc(C(=O)N/N=C/c2cn(Cc3ccc(F)cc3)c3ccccc23)cc1,i,0.8%,i,-17.1%,7.0%,-25.4%
COc1cccc(C(=O)Nc2c3c(nn2-c2ccc(Cl)cc2)CS(=O)(=O)C3)c1OC,i,-4.5%,i,-8.2%,0.1%,-12.1%
Cc1cc(NC(=O)c2ccc(F)cc2F)n(-c2nc3ccccc3[nH]2)n1,i,0.8%,i,2.6%,u,9.3%
Cc1ccc(CNc2nc3c(S(=O)(=O)c4ccccc4)nnn3c3ccsc23)cc1,i,x,u,x,x,x
C[C@H](CO)N1C[C@H](C)[C@@H](CN(C)S(C)(=O)=O)Oc2c(NC(=O)Cc3ccccc3)cccc2C1=O,i,0.116µM*,i,-27.5%,-4.4%,-3.7%
Cc1ccc(NS(=O)(=O)c2cc([N+](=O)[O-])ccc2N/N=C/c2sc(N3CCOCC3)nc2-c2ccccc2)c(C)c1,i,-0.4%,i,-0.7%,15.3%,4.6%
CC(C)c1ccc(OCc2ccc(C(=O)N3CCN(c4ccccn4)CC3)cc2)cc1,u,18.0%,u,u,23.1µM*,u

# High-throughput results as filed in PubChem BioAssay.
